According to PubChem BioAssay AID2113 (National Center for Advancing Translational Sciences (NCATS), 2009):
Records with an inconclusive call do not appear. Where a call stands in place of a potency, no number is given. Activity calls are given as the source filed them. The call rests on the fitted dose curve; in most records, active means well fitted curve in either direction with a large enough effect; inconclusive means small, poorly fitted or top-dose-only effect; inactive means no such curve, though single readings can be large or run the other way.

target: Lysosomal alpha-glucosidase (Homo sapiens) (UniProt P10253); assay: Confirmation of Inhibitors and Activators of Human alpha-Glucosidase From Spleen Homogenate; conditions: alpha-glucosidase enzyme activity; series mostly up to 60.5 µM;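 on potency: fluorescence of 4-methylumbelliferone released from a fluorogenic glucopyranoside substrate at pH 5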
Method in brief: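 Compounds titrated against spleen-homogenate alpha-glucosidase, pH 5.0, 1 mM 4-MU-glucoside substrate, 37 C for 40 min. Fluorescence after pH 10 stop, normalised to no-enzyme and enzyme controls; Hill-equation AC50.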
Potency means the concentration at half of the fitted maximal effect.

SMILES	Potency
CCc1sc(-c2cc3ccc(O)cc3oc2=O)nc1-c1ccccc1	inactive
O=S(=O)(c1ccc(-c2ccccc2)cc1)N1CCOCC1	inactive
CCCN1CNc2c(c(=O)[nH]c(=S)n2CCc2ccc(OCC)c(OCC)c2)C1	25.1 µM (active)
O=S(=O)(c1cccc(Br)c1)N1CCOCC1	inactive
Cc1c(Nc2c3ccccc3nc3ccccc23)c(=O)n(-c2ccccc2)n1C	inactive
CN(C)N=C1c2cc(S(=O)(=O)N3CCOCC3)ccc2-c2ccc(S(=O)(=O)N3CCOCC3)cc21	inactive
Cc1nnc(SCC(=O)Nc2nsc(-c3ccc(C(C)(C)C)cc3)n2)s1	inactive
Cn1cnc2c(NCc3ccccc3)nc(NCCO)nc21	inactive
CC1=C(C(=O)OC(C)C)C(c2cccc([N+](=O)[O-])c2)n2c(cc(=O)[nH]c2=S)N1 (stereo unspecified)	inactive
O=S(=O)(c1ccc2c(c1)C(=NNc1ccccc1)c1cc(S(=O)(=O)N3CCOCC3)ccc1-2)N1CCOCC1	inactive
COc1ccc(-c2nnc(NC(=O)CSc3ccc(Cl)cc3)s2)cc1	inactive
O=S(=O)(c1ccc(F)cc1)N1CCOCC1	inactive
COc1ccc(CCn2c3c(c(=O)[nH]c2=S)CN(C(C)C)CN3)cc1OC	44.7 µM (active)
CCC(C)N1CNc2c(c(=O)[nH]c(=S)n2-c2cccc(C)c2)C1 (stereo unspecified)	inactive
Clc1ccc(Nc2ncnc3ccc(Br)cc23)cc1	inactive
Cc1ccc(S(=O)(=O)N(C)C)cc1NC(=O)COC(=O)Cc1ccc(Br)cc1	inactive
O=C(O)Cc1sc(-c2cc3ccccc3oc2=O)nc1-c1ccc(-c2ccccc2)cc1	inactive
C=CCn1c2ccccc2c2nnc(SCC(=O)NC(C(=O)OC)C(C)C)nc21 (stereo unspecified)	inactive

SMILES	Potency
O=C(/C=C/c1ccc(O)c(O)c1)c1ccc(O[C@@H]2O[C@H](CO)[C@@H](O)[C@H](O)[C@H]2O)c(O)c1O	inactive
COc1ccc(CCc2c[nH]c(=O)c3cncnc23)cc1OC	inactive
CCCCn1c(CN2CCN(c3cccc(Cl)c3)CC2)nc2c1c(=O)n(C)c(=O)n2C	inactive
O=C1Cc2cc(S(=O)(=O)N3CCN(c4ccc(CO)cc4)CC3)ccc2N1	25.9 µM [inhibitor] (active)
Cc1ccc(N2CCN(S(=O)(=O)c3ccc4c(c3)CC(=O)N4)CC2)cc1	inactive
Cc1csc(-c2cc3ccccc3oc2=O)n1	31.6 µM (active)
COc1ccc(N2CCN(S(=O)(=O)c3ccc4c(c3)CC(=O)N4)CC2)cc1	18.8 µM [inhibitor] (active)
Cc1sc(-c2cc3ccccc3oc2=O)nc1-c1ccccc1	inactive
CC1CCc2c(nc3ncnn3c2N2CCN(c3ccccc3F)CC2)C1 (stereo unspecified)	inactive
CCCN1CNc2c(c(=O)[nH]c(=S)n2CCc2cc(Cl)ccc2Cl)C1	14.1 µM (active)
O=C1CC(c2ccccc2)Cc2nc(NCc3ccco3)ncc21 (stereo unspecified)	inactive
COC(=O)c1cccc(S(=O)(=O)N2CCOCC2)c1	inactive
COc1ccc(-c2cc(=O)c(C(=O)c3ccc(C)cc3)n[nH]2)cc1	inactive
Nc1ccccc1S(=O)(=O)N1CCOCC1	inactive
Cc1ccc(-c2nc(-c3cc4ccccc4oc3=O)sc2C)cc1	inactive
COC(=O)c1c(NC(=O)Cn2nc(C(F)F)cc2C(F)F)sc(C)c1C	inactive
O=C(NCCCN1CCOCC1)c1cccs1	inactive
O=C(Cn1c(=O)[nH]n(-c2ccccc2)c1=O)N1CCCc2ccccc21	inactive
